Data as given in the supplement of paper PMC6555819.

Columns and labels:
Assay in all cases: PBM binding z-score (relative to random genomic background probes); higher = stronger binding; sequences stand for … in GC…GCGATTGACAGCGTAGAATGAAGG
[1] = tested on: FXR:RXRa (NR concentration 270 nM, RXRa partner concentration 90 nM)
In short: (§1)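 Ligand-free nuclear receptor dimers were applied to custom Agilent 4×180K protein-binding microarrays whose double-stranded probes carried direct-repeat seeds, single-nucleotide variants, half-site ablations and random human genomic background sequences in 34-nt variable regions. Incubation lasted 1 h. Binding z-scores were computed against the random background probes from regression-normalized fluorescence.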

[2] = tested on: LXRa:RXRa (NR concentration 270 nM, RXRa partner concentration 90 nM)
In short: as §1

[3] = tested on: LXRa homodimer (NR concentration 270 nM)
In short: as §1

[4] = tested on: LXRb:RXRa (NR concentration 270 nM, RXRa partner concentration 90 nM)
In short: as §1

[5] = tested on: LXRb homodimer (NR concentration 270 nM)
In short: as §1

[6] = tested on: PPARa:RXRa (NR concentration 270 nM, RXRa partner concentration 90 nM)
In short: as §1

[7] = tested on: PPARg:RXRa (NR concentration 180 nM, RXRa partner concentration 90 nM)
In short: as §1

[8] = tested on: PPARg:RXRa 270nM:90nM, anti-RXR (NR concentration 270 nM, RXRa partner concentration 90 nM)
In short: as §1

[9] = tested on: PPARg:RXRa 30nM:10nM, anti-RXR (NR concentration 30 nM, RXRa partner concentration 10 nM)
In short: as §1

[10] = tested on: PPARg:RXRa 90nM:30nM, anti-RXR (NR concentration 90 nM, RXRa partner concentration 30 nM)
In short: as §1

[11] = tested on: PPARg:RXRa DBDmut IVT, anti-RXR (DBD mutation: RXRa K156A/R161A, NR concentration 270 nM, RXRa partner concentration 90 nM)
In short: as §1

[12] = tested on: PPARg:RXRa IVT, anti-PPARg (NR concentration 270 nM, RXRa partner concentration 90 nM)
In short: as §1

[13] = tested on: PPARg DBDmut:RXRa IVT, anti-PPARg (DBD mutation: PPARg1 K132A/R137A, NR concentration 270 nM, RXRa partner concentration 90 nM)
In short: as §1

[14] = tested on: PPARg DBDmut IVT, anti-PPARg (DBD mutation: PPARg1 K132A/R137A, NR concentration 270 nM)
In short: as §1

[15] = tested on: PPARg homodimer (NR concentration 180 nM)
In short: as §1

[16] = tested on: PXR:RXRa (NR concentration 270 nM, RXRa partner concentration 90 nM)
In short: as §1

[17] = tested on: PXR homodimer (NR concentration 270 nM)
In short: as §1

[18] = tested on: RARa:RXR (NR concentration 270 nM, RXRa partner concentration 90 nM)
In short: as §1

[19] = tested on: RARa homodimer (NR concentration 270 nM)
In short: as §1

[20] = tested on: RARb:RXRa (NR concentration 270 nM, RXRa partner concentration 90 nM)
In short: as §1

| Sequence | PBM binding z-score [1] | PBM binding z-score [2] | PBM binding z-score [3] | PBM binding z-score [4] | PBM binding z-score [5] | PBM binding z-score [6] | PBM binding z-score [7] | PBM binding z-score [8] | PBM binding z-score [9] | PBM binding z-score [10] | PBM binding z-score [11] | PBM binding z-score [12] | PBM binding z-score [13] | PBM binding z-score [14] | PBM binding z-score [15] | PBM binding z-score [16] | PBM binding z-score [17] | PBM binding z-score [18] | PBM binding z-score [19] | PBM binding z-score [20] |
| --- | --- | --- | --- | --- | --- | --- | --- | --- | --- | --- | --- | --- | --- | --- | --- | --- | --- | --- | --- | --- |
| CAAACTAGGTCAAACGTCAAAGTCGAGCCAACCA | 5.56 | 4.17 | 1.04 | 3.16 | 1.12 | 6.14 | 10.8 | 9.01 | 8.48 | 9.75 | 8.33 | 8.65 | 4.47 | 4.15 | 2.05 | 2.38 | 0.241 | 3.65 | 0.354 | 4.21 |
| TTACCAAGGTGAAAGGTCGTAGATGCACGCCTTG | 3.65 | 3.02 | -0.241 | 2.66 | -0.86 | 5.51 | 8.66 | 8.09 | 7.58 | 8.56 | 2.23 | 5.05 | 1.07 | 0.00894 | 2.17 | 4.04 | 0.0928 | 5.82 | -0.336 | 3.31 |
| CCTATTAGTTGACCATAAGGGCAACCGGAGCTCG | 0.775 | 0.432 | 0.625 | 0.404 | 0.814 | 0.657 | 0.421 | 0.473 | -0.154 | 0.171 | 0.164 | 0.489 | -0.0255 | 0.00899 | 1.98 | 0.686 | 0.931 | 0.893 | 2.04 | 1.72 |
| TAGCCTAGCTCAGATCGGGCCAGTATACGCTATA | -0.961 | -1.35 | -1.07 | -1.25 | -1.34 | -1.21 | -0.0455 | -0.972 | -0.749 | -0.992 | -0.922 | -0.645 | -0.837 | -1.92 | -1.79 | -1.09 | -1.09 | -1.21 | -1.25 | -1.89 |
| TCTCGGAGGACAAGAAAGGTCAGAGCTCGACATC | 2.65 | 3.41 | 2.12 | 2.65 | -0.275 | 3.37 | 0.803 | 2.26 | 2.52 | 2.37 | 1.37 | 0.954 | -0.439 | -0.79 | 2.62 | 3.55 | 0.191 | 4.02 | 0.689 | 4 |
| CCTCGGACGACAGAAGGTCAGAGCTGTCCGCTTT | 1.1 | 1.53 | 0.0414 | 1.18 | -0.358 | 1.83 | -0.153 | -0.0801 | -1.06 | -0.472 | -0.0338 | -0.307 | -1.28 | -2.04 | 1.12 | 1.35 | -0.144 | 2.01 | -0.163 | 2.67 |
| ATATGCAGGTTAGCTGGGGTCATTCAGACTAGGC | 4.95 | 5.96 | 3.01 | 4.92 | 0.363 | 4.7 | 2.52 | 3.4 | 0.768 | 2.26 | 2.79 | 2.76 | 0.943 | 1.03 | 1.18 | 6.31 | 2.68 | 5.26 | 0.349 | 3.15 |
| TAGCCTAGGTCATTGGGCCAGTATGGTACGCATC | 4.05 | 3.25 | 0.37 | 2.07 | 0.231 | 3.63 | 3.54 | 3.7 | 0.478 | 2.47 | 2.56 | 3.68 | 0.116 | 0.266 | 1.26 | 1.38 | -0.75 | 2.07 | -0.00791 | 3.44 |
| CCTGCTAGGTCATTGTCAGCTAATCTACAGTATG | 3.88 | 2.99 | 0.878 | 1.84 | 0.257 | 2.94 | 1.29 | 2.14 | 0.169 | 1.22 | 4.13 | 3.2 | 0.372 | 0.337 | 0.865 | 1.12 | -0.0805 | 1.77 | 0.00948 | 3.55 |
| CAAACCAGGTCACCGGAAGGTCAAAGTCCGCATG | 7.26 | 6.79 | 5.52 | 6.01 | 1.71 | 6.08 | 7.88 | 6.92 | 4.07 | 6.45 | 5.78 | 6.75 | 1.83 | 1.5 | 9.32 | 6.5 | 3.77 | 8.09 | 3.77 | 5.33 |
| CCGTCTGGGGCAAAGGTTACCATACTCAGTACGA | 1.5 | 1.57 | -0.23 | 2.15 | -0.982 | 4.92 | 10.4 | 8.97 | 9.6 | 10.6 | 3.2 | 5.43 | -0.238 | -0.231 | 1.64 | 2.45 | -0.428 | 4.24 | -0.0466 | 2.5 |
| TCATATAGGTAAAGGTGAAAATCGAACGATATGA | 1.01 | 1.19 | -0.224 | 1.35 | 0.0615 | 3.15 | 4.11 | 4.4 | 4.25 | 4.59 | 3.76 | 4.08 | 1.54 | 1.02 | 0.818 | 0.873 | 0.241 | 1.5 | 0.976 | 1.73 |
| TCTAGTTGGTCACGGAGCTCACACACGACGGGTA | 0.213 | 0.0936 | -0.438 | 0.0145 | -0.134 | 0.663 | 0.998 | 1.56 | 2.94 | 2.33 | 2.15 | 2.2 | 0.346 | 0.786 | 0.57 | 0.334 | -0.237 | 0.366 | 0.0423 | 1.5 |
